The source of these data is PubChem BioAssay (NCI).

This is part of a sample that, as a whole, favours compounds with a hit. Of some 83,000 tested, about 20% had one in any assay.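 Interpretation: 100, growth as untreated; towards 0, rising growth inhibition; 0, no net growth; 0 to -100, cell death. Compounds scoring below 10 were considered active.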 Unmarked numbers belong to inactive results. The source made the active and inactive calls.

Some test systems named below: NCI-H23 lung; NCI-H226 lung; NCI-H322M lung; HOP-62 NSCLC; NCI-H460 lung; HOP-92 NSCLC; NCI-H522 lung; A549/ATCC NSCLC; 786-0 renal; COLO 205 colon.
Test in all cases: NCI-60 one-dose screen, 48 h (100 = growth as untreated, 0 = no growth, -100 = all killed)
Holding throughout (details): 10 µM unless noted

As for `CC(Br)C(OC(=O)c1ccccc1Cl)c1cc2c(cc1Br)OCO2` (stereo not given), the growth in the assay on NCI-H23 lung was 78.3%; in the assay on NCI-H226 lung it was 76.6%; in the assay on NCI-H322M lung, 82.7%; in the assay with HOP-62 NSCLC it was 108%; in the assay on NCI-H460 lung, 91.8%; in the assay with HOP-92 NSCLC it was 68.5%. The growth was 87.9% with NCI-H522 lung, 91.5% in the assay on A549/ATCC NSCLC, 80.7% with 786-0 renal and 126% with COLO 205 colon.

Consider `O=c1oc2cc(OS(=O)(=O)c3ccc(F)cc3)ccc2c2c1CCCCC2`, for which the growth in the assay on NCI-H23 lung is 66.1%; with NCI-H226 lung, 55.1%; in the assay on NCI-H322M lung, 90.4%; in the assay with HOP-62 NSCLC, 96.4%; with NCI-H460 lung, 65.5%; with HOP-92 NSCLC it was 60%. Moreover, the growth was 49.8% with NCI-H522 lung, 55.9% with A549/ATCC NSCLC, 76.2% with 786-0 renal and 24.4% with COLO 205 colon.

With `Nc1c(C(=O)Nc2c(Cl)cccc2Cl)sc2nc3c(cc12)CCCCC3`, the growth in the assay with NCI-H23 lung is 78.4%; in the assay with NCI-H226 lung, 61.8%; in the assay with NCI-H322M lung, 85.4%; in the assay with HOP-62 NSCLC, 53.9%; in the assay with NCI-H460 lung it was 54.9%; with HOP-92 NSCLC it was 59.4%. Besides, the growth is 40.1% with NCI-H522 lung, 50.3% with A549/ATCC NSCLC, 59.8% in the assay with 786-0 renal and 45.3% in the assay on COLO 205 colon.

On to `O=C1c2ccccc2C(=O)c2c1oc1oc3c(c(=O)c21)c(=O)n(-c1ccccc1)c1ccccc31`, for which the growth in the assay with NCI-H23 lung was 38.2%; in the assay with NCI-H226 lung, 86.3%; in the assay on NCI-H322M lung, 63.5%; with HOP-62 NSCLC, 36.1%; in the assay on NCI-H460 lung it was 33.6%; with HOP-92 NSCLC it was 80%. Moreover, the growth was 19.4% with NCI-H522 lung, 37.7% with A549/ATCC NSCLC, 97.9% in the assay on 786-0 renal and 92.7% with COLO 205 colon.

For `COC(=O)CCCCCCN=Cc1c(O)c(O)c(C(C)C)c2cc(C)c(-c3c(C)cc4c(C(C)C)c(O)c(O)c(C=NCCCCCCC(=O)OC)c4c3O)c(O)c12`, the growth in the assay with NCI-H23 lung was 19.5%; with NCI-H226 lung it was 77.3%; with NCI-H322M lung, 45.2%; with HOP-62 NSCLC it was 24%; in the assay with NCI-H460 lung, 6.7% (active); with HOP-92 NSCLC it was 7.71% (active). Moreover, the growth is -6.49% (active) with NCI-H522 lung, 29.7% with A549/ATCC NSCLC, 29% in the assay on 786-0 renal and 15.7% in the assay with COLO 205 colon.

Consider `CCN(CC)CCC(=O)c1cccc2ccccc12`, for which the growth was 95.3% in the assay with NCI-H23 lung; 104% with NCI-H226 lung; 103% in the assay on NCI-H322M lung; 112% with HOP-62 NSCLC; 110% with NCI-H460 lung; 99.4% in the assay with HOP-92 NSCLC. Moreover, the growth was 9.95% (active) in the assay on NCI-H522 lung, 98.6% in the assay on A549/ATCC NSCLC, 102% in the assay with 786-0 renal and 124% in the assay with COLO 205 colon.

Take `CCN(CC)CCCNc1nc(C)cc(Nc2ccc3nc(C)cc(N)c3c2)n1`: the growth in the assay with NCI-H23 lung was 93%; with NCI-H226 lung it was 104%; with NCI-H322M lung it was 95.5%; with HOP-62 NSCLC, 81%; with NCI-H460 lung, 110%; in the assay on HOP-92 NSCLC it was 97.5%. Moreover, the growth in the assay with NCI-H522 lung was 93.3%; in the assay with A549/ATCC NSCLC, 81%; in the assay on 786-0 renal, 97.8%; with COLO 205 colon, 97.4%.

On to `CCN1C(=O)N(CC)C2C1NN=c1s/c(=C\c3ccccn3)c(=O)n12` (stereo not given), for which the growth in the assay with NCI-H23 lung is 34.5%; in the assay on NCI-H226 lung, 92.2%; with NCI-H322M lung it was 45.8%; in the assay on HOP-62 NSCLC, 11.6%; in the assay with NCI-H460 lung, 8.89% (active); with HOP-92 NSCLC, 37.3%. Further, the growth with NCI-H522 lung is 15.1%; with A549/ATCC NSCLC, 32.5%; in the assay on 786-0 renal, 22.3%; with COLO 205 colon, -2.81% (active).

As to `O=C(NCCc1c[nH]c2ccccc12)C1Cc2ccccc2CN1C(=O)c1ccco1` (stereo not given), the growth in the assay on NCI-H23 lung is 127%; in the assay with NCI-H226 lung, 106%; in the assay with NCI-H322M lung, 87.3%; with HOP-62 NSCLC it was 94.6%; with NCI-H460 lung it was 114%; in the assay on HOP-92 NSCLC it was 29.9%. The growth with NCI-H522 lung is 78.6%; in the assay on A549/ATCC NSCLC, 97.7%; in the assay on 786-0 renal it was 104%; in the assay with COLO 205 colon it was 134%.

`CC(C)N(Cc1ccc(CN(C(=O)CCl)C(C)C)cc1)C(=O)CCl`: the growth is 19.8% in the assay on NCI-H23 lung; -2.93% (active) in the assay on NCI-H226 lung; 94.6% in the assay with NCI-H322M lung; -27.7% (active) in the assay on HOP-62 NSCLC; 35.8% in the assay with NCI-H460 lung; -65.4% (active) with HOP-92 NSCLC. For the same compound, the growth in the assay on NCI-H522 lung is -75.6% (active); in the assay with A549/ATCC NSCLC, 57.4%; with 786-0 renal it was -85.1% (active); with COLO 205 colon it was -54.3% (active).

Turning to `CCCCn1c(=O)c(C2CNC(=O)c3ccccc3N2)cc2ccccc21` (stereo not given), the growth in the assay with NCI-H23 lung is 95%; with NCI-H226 lung, 111%; with NCI-H322M lung, 111%; with HOP-62 NSCLC, 91.8%; in the assay with NCI-H460 lung, 102%; in the assay with HOP-92 NSCLC, 95.2%. The growth in the assay on NCI-H522 lung is 92.5%; with A549/ATCC NSCLC it was 97.1%; in the assay on 786-0 renal, 92.4%; in the assay on COLO 205 colon it was 111%.

With `CC/C=C\C/C=C\C[C@H]1C/C=C2/C(=O)C=C[C@H]2C/C=C\CCC(=O)O1`, the growth in the assay on NCI-H23 lung is 7.93% (active); with NCI-H226 lung, -5.58% (active); in the assay with NCI-H322M lung it was 53.1%; in the assay on HOP-62 NSCLC it was -23.6% (active); in the assay with NCI-H460 lung it was -5.43% (active); with HOP-92 NSCLC it was -10% (active). Besides, the growth is -56% (active) with NCI-H522 lung, 25.2% in the assay with A549/ATCC NSCLC, -6.65% (active) with 786-0 renal and -32.4% (active) with COLO 205 colon.

Regarding `Cc1ccc(C2=NN(c3ccc(S(N)(=O)=O)cc3)C(c3cn(-c4ccccc4)nc3-c3ccccc3)C2)cc1` (stereo not given), the growth in the assay with NCI-H23 lung is 93.8%; in the assay with NCI-H226 lung, 97.8%; in the assay on NCI-H322M lung, 101%; in the assay on HOP-62 NSCLC, 105%; in the assay with NCI-H460 lung it was 38.9%; with HOP-92 NSCLC it was 27.7%. The growth is 75.2% in the assay on NCI-H522 lung, 65% in the assay with A549/ATCC NSCLC, 109% in the assay on 786-0 renal and 101% in the assay with COLO 205 colon.

On to `COc1cc2oc(-c3cccc(NC(=O)Nc4ccc5c(c4)OCO5)c3)cc(=O)c2c(OC)c1OC`, for which the growth is 64.5% in the assay with NCI-H23 lung; 87.6% in the assay on NCI-H226 lung; 79.4% in the assay on NCI-H322M lung; 63.2% in the assay on HOP-62 NSCLC; 37.7% with NCI-H460 lung; 17.2% in the assay with HOP-92 NSCLC. Also, the growth in the assay with NCI-H522 lung was 41.5%; in the assay with A549/ATCC NSCLC, 61%; in the assay with 786-0 renal, 65.1%; in the assay on COLO 205 colon, 75.8%.

`Cn1c(=O)c2c(nc3n2CCN(CCc2ccc(OCCN4CCOCC4)cc2)C3)n(C)c1=O`: the growth with NCI-H23 lung is 101%; in the assay with NCI-H226 lung it was 100%; in the assay with NCI-H322M lung, 100%; in the assay with HOP-62 NSCLC, 106%; with NCI-H460 lung, 107%; in the assay on HOP-92 NSCLC, 96.6%. Further, the growth in the assay with NCI-H522 lung was 94.2%; in the assay with A549/ATCC NSCLC, 99.4%; in the assay with 786-0 renal, 99.6%; in the assay on COLO 205 colon, 115%.

With `COc1ccc(Cl)cc1NC(N)=S`, the growth in the assay with NCI-H23 lung is 94.6%; in the assay with NCI-H226 lung, 107%; in the assay on NCI-H322M lung, 108%; with HOP-62 NSCLC, 110%; in the assay on NCI-H460 lung it was 109%; in the assay with HOP-92 NSCLC, 92.2%. The growth with NCI-H522 lung is 80.7%; with A549/ATCC NSCLC, 103%; with 786-0 renal it was 102%; in the assay with COLO 205 colon it was 127%.

As to `Cc1nc2scc(-c3ccccc3)n2c(=O)c1CCO`, the growth with NCI-H23 lung was 99.6%; in the assay on NCI-H226 lung it was 99.9%; in the assay on NCI-H322M lung it was 103%; in the assay with HOP-62 NSCLC, 92.5%; with NCI-H460 lung it was 100%; in the assay on HOP-92 NSCLC it was 84.6%. In addition, the growth with NCI-H522 lung is 99.1%; with A549/ATCC NSCLC, 93.6%; with 786-0 renal it was 106%; with COLO 205 colon, 108%.

Take `COc1cc(-c2nc(-c3nc4ccccc4[nH]3)cc3c2[nH]c2ccccc23)cc(OC)c1OC`: the growth in the assay with NCI-H23 lung is 41.3%; in the assay on NCI-H226 lung it was 72.6%; with NCI-H322M lung, 73.8%; in the assay with HOP-62 NSCLC it was 45.1%; in the assay with NCI-H460 lung, 30%; in the assay on HOP-92 NSCLC, 9.1% (active). Further, the growth with NCI-H522 lung was 57.2%; with A549/ATCC NSCLC, 22.5%; in the assay on 786-0 renal it was 82.6%; with COLO 205 colon, 26.9%.

For the compound `Cc1sc2nc(CSc3nnc(-c4ccco4)o3)[nH]c(=O)c2c1C`, the growth in the assay on NCI-H23 lung is 121%; in the assay with NCI-H226 lung it was 102%; with NCI-H322M lung it was 131%; in the assay on HOP-62 NSCLC it was 115%; with NCI-H460 lung, 108%; in the assay on HOP-92 NSCLC it was 106%. The growth in the assay with NCI-H522 lung is 104%; in the assay on A549/ATCC NSCLC it was 101%; in the assay with 786-0 renal it was 111%; with COLO 205 colon, 109%.

`COc1c(NC[C@H]2OC(O)[C@H](O)[C@@H](O)[C@@H]2O)c(=O)c1=O` (stereo not given in full): the growth was 97% with NCI-H23 lung; 98.3% in the assay on NCI-H226 lung; 98% in the assay on NCI-H322M lung; 102% with HOP-62 NSCLC; 104% with NCI-H460 lung; 95.6% with HOP-92 NSCLC. The growth in the assay on NCI-H522 lung is 114%; with A549/ATCC NSCLC it was 94.2%; in the assay on 786-0 renal, 102%; in the assay with COLO 205 colon it was 112%.

`COc1ccc(C2SCC(=O)N2NC(=O)c2ccc(NC(=O)c3ccccn3)cc2)cc1OC` (stereo not given): the growth in the assay on NCI-H23 lung is 102%; in the assay on NCI-H226 lung it was 94.3%; in the assay on NCI-H322M lung, 95.2%; in the assay on HOP-62 NSCLC it was 88.1%; in the assay on NCI-H460 lung, 113%; in the assay with HOP-92 NSCLC, 116%. Moreover, the growth was 81.8% with NCI-H522 lung, 91.7% in the assay with A549/ATCC NSCLC, 97.2% in the assay with 786-0 renal and 109% in the assay on COLO 205 colon.
